Source: PubChem BioAssay (NCATS)
Inconclusive results are not listed. Active and inactive are the calls of the source. Calls follow the shape of the dose curve; as a rule, active = well fitted curve in the direction sought with a large enough effect; inconclusive = small, poorly fitted or top-dose-only effect, or another doubt; inactive = no such curve, though single readings can be large; an effect the other way counts as inactive or inconclusive.

Columns and labels:
[1] = Quantitative High-Throughput drug screen in 47 multiple myeloma cell lines against the NCATS MIPE library collection: KMS12PE_JCRB cell viability assay (AID 1918972); also: nearly all actives have a fitted effect of over 30% in size; also: potency is read from the fitted curve at half-maximal effect
Procedure, shortened: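 Myeloma cells (500 per well) were exposed to MIPE 4.0 compounds by pin transfer and incubated 48 hours at 37C, 5% CO2. Viability was read as ATP by CellTiter-Glo luminescence, normalised to DMSO (100%) and media-only (0%) wells.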

[2] = Quantitative High-Throughput drug screen in 47 multiple myeloma cell lines against the NCATS MIPE library collection: KMS21BM_JCRB cell viability assay (AID 1918974); settings: ATP luminescence, 48 h; viability: at 45.8 µM (top of the series); also: potency is read from the fitted curve at half-maximal effect
Procedure, shortened: (§1)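 Inhibition of cell viability is measured here. Each line was plated at 500 cells per well, treated with MIPE 4.0 drugs, kept 48 hours at 37C, then assayed for ATP content by CellTiter-Glo luminescence.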

[3] = Quantitative High-Throughput drug screen in 47 multiple myeloma cell lines against the NCATS MIPE library collection: KMS26_JCRB cell viability assay (AID 1918975); also: nearly all actives have a fitted effect of over 45% in size
Procedure, shortened: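 We plated 500 myeloma cells per well, pinned in MIPE 4.0 compounds, and incubated for 48 hours at 37C. ATP was then quantified with CellTiter-Glo, with DMSO and media-only wells defining 100% and 0%.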

[4] = Quantitative High-Throughput drug screen in 47 multiple myeloma cell lines against the NCATS MIPE library collection: MMM1_PLB cell viability assay (AID 1918976); also: potency is read from the fitted curve at half-maximal effect; nearly all actives have a fitted effect of over 35% in size
Procedure, shortened: (§2)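 Myeloma cells (500/well) treated with MIPE 4.0 compounds for 48 h at 37 °C, 5% CO2. Viability read as ATP via CellTiter-Glo luminescence after 5 min at RT; DMSO-only wells = 100%, media-only = 0% viability.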

[5] = Quantitative High-Throughput drug screen in 47 multiple myeloma cell lines against the NCATS MIPE library collection: NCIH929_DSMZ cell viability assay (AID 1918978); also: nearly all actives have a fitted effect of over 35% in size; also: potency is read from the fitted curve at half-maximal effect
Procedure, shortened: as §2

[6] = Quantitative High-Throughput drug screen in 47 multiple myeloma cell lines against the NCATS MIPE library collection: OCIMY1_PLB cell viability assay (AID 1918979); also: nearly all actives have a fitted effect of over 35% in size; also: potency is read from the fitted curve at half-maximal effect
Procedure, shortened: as §2

[7] = Quantitative High-Throughput drug screen in 47 multiple myeloma cell lines against the NCATS MIPE library collection: MM1S_ATCC cell viability assay (AID 1918980); also: potency is read from the fitted curve at half-maximal effect; nearly all actives have a fitted effect of over 45% in size
Procedure, shortened: as §2

[8] = Quantitative High-Throughput drug screen in 47 multiple myeloma cell lines against the NCATS MIPE library collection: MM1R_ATCC cell viability assay (AID 1918981); also: nearly all actives have a fitted effect of over 35% in size; also: potency is read from the fitted curve at half-maximal effect
Procedure, shortened: as §2

[9] = Quantitative High-Throughput drug screen in 47 multiple myeloma cell lines against the NCATS MIPE library collection: OCIMY7_PLB cell viability assay (AID 1918987); settings: OCI-MY7 myeloma viability, CellTiter-Glo ATP, 48 h; viability (% of DMSO): at 45.8 µM (top of the series); also: nearly all actives have a fitted effect of over 65% in size; also: potency is read from the fitted curve at half-maximal effect
Procedure, shortened: as §2

[10] = Quantitative High-Throughput drug screen in 47 multiple myeloma cell lines against the NCATS MIPE library collection: OPM1_PLB cell viability assay (AID 1918989); also: nearly all actives have a fitted effect of over 40% in size; also: potency is read from the fitted curve at half-maximal effect
Procedure, shortened: as §2

[11] = Quantitative High-Throughput drug screen in 47 multiple myeloma cell lines against the NCATS MIPE library collection: U266_ATCC cell viability assay (AID 1919864); also: nearly all actives have a fitted effect of over 35% in size; also: potency is read from the fitted curve at half-maximal effect
Procedure, shortened: as §2

[12] = Quantitative High-Throughput drug screen in 47 multiple myeloma cell lines against the NCATS MIPE library collection: XG6_PLB cell viability assay (AID 1919865); also: nearly all actives have a fitted effect of over 40% in size; also: potency is read from the fitted curve at half-maximal effect
Procedure, shortened: as §2

[13] = Quantitative High-Throughput drug screen in 47 multiple myeloma cell lines against the NCATS MIPE library collection: MOLP8_DSMZ cell viability assay (AID 1918977); also: nearly all actives have a fitted effect of over 45% in size; also: potency is read from the fitted curve at half-maximal effect
Procedure, shortened: as §2

[14] = Quantitative High-Throughput drug screen in 47 multiple myeloma cell lines against the NCATS MIPE library collection: KMS28PE_JCRB cell viability assay (AID 1918983); also: nearly all actives have a fitted effect of over 35% in size; also: potency is read from the fitted curve at half-maximal effect
Procedure, shortened: as §2

[15] = Quantitative High-Throughput drug screen in 47 multiple myeloma cell lines against the NCATS MIPE library collection: L363_DSMZ cell viability assay (AID 1918984); settings: L363 myeloma viability, CellTiter-Glo ATP luminescence, 48 h; viability (% of control): at 45.8 µM (top of the series); also: nearly all actives have a fitted effect of over 40% in size; also: potency is read from the fitted curve at half-maximal effect
Procedure, shortened: as §2

[16] = Quantitative High-Throughput drug screen in 47 multiple myeloma cell lines against the NCATS MIPE library collection: OCIMY5_PLB cell viability assay (AID 1918988); also: nearly all actives have a fitted effect of over 65% in size; also: potency is read from the fitted curve at half-maximal effect
Procedure, shortened: as §2

[17] = Quantitative High-Throughput drug screen in 47 multiple myeloma cell lines against the NCATS MIPE library collection: KMS20_JCRB cell viability assay (AID 1918973); also: nearly all actives have a fitted effect of over 45% in size; also: potency is read from the fitted curve at half-maximal effect
Procedure, shortened: as §1

[18] = Quantitative High-Throughput drug screen in 47 multiple myeloma cell lines against the NCATS MIPE library collection: KMS34_JCRB cell viability assay (AID 1918985); also: nearly all actives have a fitted effect of over 40% in size; also: potency is read from the fitted curve at half-maximal effect
Procedure, shortened: as §2

[19] = Quantitative High-Throughput drug screen in 47 multiple myeloma cell lines against the NCATS MIPE library collection: SKMM1_PLB cell viability assay (AID 1919863); settings: SKMM1 myeloma viability, CellTiter-Glo ATP, 48 h; viability: stronger effect = lower value; also: nearly all actives have a fitted effect of over 35% in size; also: potency is read from the fitted curve at half-maximal effect
Procedure, shortened: as §2

[20] = Quantitative High-Throughput drug screen in 47 multiple myeloma cell lines against the NCATS MIPE library collection: LP1_DSMZ cell viability assay (AID 1918982); also: nearly all actives have a fitted effect of over 35% in size; also: potency is read from the fitted curve at half-maximal effect
Procedure, shortened: as §2

C=C1[C@H](n2cnc3c(=O)[nH]c(N)nc32)C[C@H](O)[C@H]1CO
inactive: Potency [3] | Potency [6] | Potency [12]
active: Potency [1] 0.296 µM | Potency [2] 1.32 µM | Potency [4] 3.72 µM | Potency [5] 20.9 µM | Potency [7] 14.8 µM | Potency [8] 5.9 µM | Potency [9] 1.18 µM | Potency [10] 2.35 µM | Potency [11] 14.8 µM

CC(C)(C)c1nc(-c2cccc(NS(=O)(=O)c3c(F)cccc3F)c2F)c(-c2ccnc(N)n2)s1
active: Potency [1] 1.87 µM | Potency [2] 2.35 µM | Potency [13] 5.9 µM | Potency [5] 7.43 µM | Potency [7] 16.6 µM | Potency [8] 18.7 µM | Potency [15] 16.6 µM | Potency [9] 0.209 µM | Potency [16] 1.32 µM | Potency [10] 18.7 µM | Potency [11] 5.9 µM | Potency [12] 2.96 µM
inactive: Potency [3] | Potency [6] | Potency [14]

CCC(=C(CC)c1ccc(O)cc1)c1ccc(O)cc1
inactive: Potency [17]
active: Potency [1] 13.2 µM | Potency [5] 16.6 µM | Potency [7] 14.8 µM | Potency [8] 14.8 µM | Potency [14] 18.7 µM | Potency [18] 23.5 µM | Potency [16] 20.9 µM | Potency [19] 14.8 µM | Potency [12] 20.9 µM

CC[C@H](C)n1cc(C)c2c(C(=O)NCc3c(C)cc(C)[nH]c3=O)cc(-c3ccc(N4CCNCC4)nc3)cc21
inactive: Potency [1] | Potency [15]
active: Potency [17] 18.7 µM | Potency [6] 26.4 µM | Potency [7] 0.935 µM | Potency [20] 23.5 µM | Potency [9] 23.5 µM | Potency [16] 23.5 µM | Potency [19] 20.9 µM | Potency [11] 16.6 µM | Potency [12] 16.6 µM

Cc1nn(Cc2ccccc2Cl)c(C)c1CN(C)CC(O)COc1ccc(Cl)cc1 (stereo unspecified)
active: Potency [1] 5.9 µM | Potency [17] 11.8 µM | Potency [4] 18.7 µM | Potency [8] 20.9 µM | Potency [14] 4.69 µM | Potency [16] 10.5 µM | Potency [10] 20.9 µM | Potency [19] 3.32 µM | Potency [11] 18.7 µM | Potency [12] 20.9 µM

C[C@@H]1C[C@H]2[C@@H]3CCC4=CC(=O)C=C[C@]4(C)[C@@]3(F)[C@@H](O)C[C@]2(C)[C@@]1(O)C(=O)CO
active: Potency [17] 0.418 µM | Potency [7] 0.0264 µM | Potency [20] 0.0083 µM
inactive: Potency [1] | Potency [13] | Potency [5] | Potency [6] | Potency [14] | Potency [18] | Potency [9] | viability [19] 118% | Potency [11] | Potency [12]

CC1=C(C(=O)Nc2cc3cn[nH]c3cc2F)C(c2ccc(C(F)(F)F)cc2)CC(=O)N1 (stereo unspecified)
inactive: Potency [1] | Potency [17] | Potency [13] | Potency [5] | Potency [6] | Potency [20] | Potency [14] | Potency [15] | Potency [18] | Potency [16] | Potency [10] | viability [19] 160% | Potency [11] | Potency [12]

O=C(CC12CC3CC(CC(C3)C1)C2)Nc1cccc2nc(NCCNCCO)ccc12
active: Potency [1] 9.35 µM | Potency [17] 6.62 µM | Potency [5] 2.35 µM | Potency [7] 8.33 µM | Potency [8] 20.9 µM | Potency [14] 16.6 µM | Potency [18] 26.4 µM | Potency [9] 0.743 µM | Potency [16] 11.8 µM | Potency [10] 7.43 µM | Potency [19] 16.6 µM | Potency [11] 23.5 µM | Potency [12] 1.18 µM

CCCCCCCCCCCCCC(=O)N[C@H](CO)[C@H](O)c1ccc([N+](=O)[O-])cc1
inactive: Potency [6] | Potency [11]
active: Potency [1] 8.33 µM | Potency [17] 23.5 µM | Potency [5] 23.5 µM | Potency [8] 18.7 µM | Potency [14] 16.6 µM | Potency [15] 16.6 µM | Potency [9] 16.6 µM | Potency [10] 26.4 µM | Potency [19] 7.43 µM | Potency [12] 23.5 µM

CCOC(=O)[C@H]1O[C@H]1C(=O)N[C@@H](CC(C)C)C(=O)NCCC(C)C
inactive: Potency [1] | Potency [17] | Potency [13] | Potency [5] | Potency [6] | Potency [8] | Potency [20] | Potency [9]
active: Potency [16] 29.6 µM | Potency [11] 10.5 µM | Potency [12] 6.62 µM

N#CC1(c2cccc(C(=O)Nc3cc(Oc4ccc5nc(NC(=O)C6CC6)sc5n4)ccc3F)c2Cl)CC1
active: Potency [1] 2.09 µM | Potency [17] 0.469 µM | Potency [5] 6.62 µM | Potency [6] 0.332 µM | Potency [8] 14.8 µM | Potency [19] 2.96 µM | Potency [11] 5.26 µM | Potency [12] 1.48 µM
inactive: Potency [18]

CC[C@H]1OC(=O)[C@H](C)[C@@H](O[C@H]2C[C@@](C)(OC)[C@@H](O)[C@H](C)O2)[C@H](C)[C@@H](O[C@@H]2O[C@H](C)C[C@H](N(C)C)[C@H]2O)[C@](C)(O)C[C@H](C)C(=NOCOCCOC)[C@H](C)[C@@H](O)[C@]1(C)O
active: Potency [7] 20.9 µM
inactive: Potency [1] | Potency [17] | Potency [5] | Potency [18] | Potency [12]
